Measurements from PubChem BioAssay (NCI).
The panel holds about 79,000 compounds, 15% with a hit somewhere; the sample as a whole holds those more often. Activity calls are given as the source filed them. Rule as the data show it: active = growth inhibition above about 70%; inactive = the rest.

Experiments:
[1] = NCI Yeast Anticancer Drug Screen. Data for the rad50 strain (AID 155);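 also: 0% = growth of vehicle-only cultures of the same strain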; details: S. cerevisiae rad50 strain growth inhibition; at 50.0 µM; active compounds read high
In short: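 DNA repair mutant yeast, compound exposure, growth read-out; inhibition is taken relative to vehicle.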

[2] = NCI Yeast Anticancer Drug Screen. Data for the mec2-1 strain (AID 157); details: S. cerevisiae mec2-1 strain, at 50.0 µM, active compounds read high
In short: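 Readout is yeast growth inhibition, normalised to vehicle-treated controls, in the mec2-1 strain exposed to compound.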

[3] = NCI Yeast Anticancer Drug Screen. Data for the sgs1 mgt1 strain (AID 161);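 also: 0% = growth of cultures given vehicle only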; details: S. cerevisiae sgs1 mgt1 strain, at 50.0 µM, active compounds read high
In short: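 Yeast cells carrying a defined DNA-repair defect were exposed to test compounds. Growth inhibition was measured relative to vehicle-treated controls.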

[4] = NCI Yeast Anticancer Drug Screen. Data for the cln2 rad14 strain (AID 165);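 also: 0% = growth equal to vehicle treated cultures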; details: S. cerevisiae cln2 rad14 strain, at 50.0 µM, active compounds read high
In short: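 Relative to vehicle controls, growth inhibition of compound-treated cln2 rad14 yeast was recorded.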

[5] = NCI Yeast Anticancer Drug Screen. Data for the bub3 strain (AID 167); details: S. cerevisiae bub3 mutant strain, at 50.0 µM, active compounds read high
In short: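 In this screen, a yeast mutant lacking normal mitotic checkpoint function is challenged with compound. Relative growth versus vehicle gives the inhibition value.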

[6] = NCI Yeast Anticancer Drug Screen. Data for the mlh1 rad18 strain (AID 175); details: S. cerevisiae mlh1 rad18 strain growth inhibition; at 50.0 µM; active compounds read high
In short: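 Test agents were incubated with a yeast strain of defined genotype (DNA damage repair defect). Inhibition of growth was derived by comparison with vehicle-exposed cultures.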

Measured: growth inhibition

CCCC1(CCC)OC(=O)C(CC)(CC)C(=O)O1
inactive: [1] -10.8% | [2] -3.2% | [3] -1.6% | [4] -23.2% | [5] 14.1% | [6] -6%

CCOC(=O)C1=CN(C)C=C(Br)C1C#N (configuration not stated)
inactive: [1] -2.2% | [2] 10.1% | [3] 4.55% | [4] 6.45% | [5] 8.1% | [6] -4.75%

OCCCNc1nc2cc(Cl)ccc2o1
inactive: [1] 9.2% | [2] 22.6% | [3] 16.1% | [4] -31.1% | [5] 7.9% | [6] -14.9%

COc1ccccc1NC(=O)C(=O)C(c1cnc2ccc([N+](=O)[O-])cc2n1)[N+](=O)[O-] (configuration not stated)
inactive: [1] 16.2% | [2] -3.4% | [3] 6.3% | [4] 18.5% | [5] 7.6% | [6] -0.2%

CCOC(=O)CCc1cn2cc(Br)nc(OC)c2n1
inactive: [1] -18.6% | [2] -38% | [3] 14.6% | [4] 19.9% | [5] 3.7% | [6] -13.6%

O=C(O)CC1CC(=O)c2cccn21 (configuration not stated)
inactive: [1] -4.35% | [2] 4.85% | [3] -8.15% | [4] 3.6% | [5] 0.8% | [6] -34%

Cc1ccc(C2CCC(C#N)=CN2C)cc1 (configuration not stated)
inactive: [1] 11.5% | [2] -0.25% | [3] 1.5% | [4] -39.4% | [5] -13% | [6] 3.6%

O=C(O)c1ccc(F)cc1F
inactive: [1] 6.25% | [2] -15.9% | [3] 11.3% | [4] -32.7% | [5] -3.75% | [6] 2.85%

CCN(CC)CCSC(=O)C(O)(c1ccccc1)c1cccc(C)c1 (configuration not stated)
inactive: [1] 9.1% | [2] 10.1% | [3] -2.2% | [4] -11.9% | [5] -1.4% | [6] 10.6%

O=S(Nc1ccc(Br)cc1)c1ccccc1 (configuration not stated)
inactive: [1] -3.5% | [2] -0.35% | [3] 5.65% | [4] -8.2% | [5] 3.4% | [6] 1.55%

CCCS(=O)(=O)N1CCCC1
inactive: [1] -1.25% | [2] -15.8% | [3] -2.1% | [4] -34.5% | [5] -24.4% | [6] -19.4%

CC(=O)N(C(C)=O)c1cc2c3c(c1)CCCN3CCC2
inactive: [1] 2.2% | [2] -40.8% | [3] -22.1% | [4] -36.8% | [5] -16.1% | [6] -1.6%

Cc1ccc(S(=O)(=O)OCCN2C(=O)CCC2=O)cc1
inactive: [1] 12.8% | [2] 8.8% | [3] 4.65% | [4] 9.5% | [5] -0.95% | [6] 15.8%

COc1ccc(C(=O)/C=C/c2ccc(OC)c(OC)c2OC)c(O)c1
inactive: [1] 17.6% | [2] 1.4% | [3] -8.55% | [4] -18.5% | [5] 16.6% | [6] 14.7%

O=Cc1cccc(/C=N/Nc2nnc(N/N=C/c3cccc(C=O)c3)c3ccccc23)c1
inactive: [1] 30.6% | [2] 26.5% | [3] 35.5% | [4] 33.1% | [5] -3.2% | [6] 17.1%

CCOC(CCNCC(OCC)OCC)OCC
inactive: [1] -46.5% | [2] -56.2% | [3] -29.4% | [4] -11.1% | [5] -4.8% | [6] -22.4%

CCOC(=O)c1c[nH]c2c(C(F)(F)F)cccc2c1=O
inactive: [1] 15.6% | [2] -9.1% | [3] 1.55% | [4] 8.75% | [5] 24.6% | [6] 14.6%

NC(=O)Nc1nc(-c2ccccc2)no1
inactive: [1] -16.7% | [2] 7.15% | [3] -17% | [4] -50.6% | [5] -6.75% | [6] -16.1%

CCCCC(CC)COC(=O)CCl (configuration not stated)
inactive: [1] 21.1% | [2] 10.7% | [3] 8.3% | [4] -14.8% | [5] -1.6% | [6] 21.8%

COC1(OC)c2no[n+]([O-])c2CCC1O (configuration not stated)
inactive: [1] -6.6% | [2] -17.4% | [3] -24.1% | [4] 10% | [5] 4% | [6] -4.45%

C=C(C)C(O)CC (configuration not stated)
inactive: [1] 24.6% | [2] -30.7% | [3] 15.3% | [4] 4.3% | [5] 10.9% | [6] 20.4%

O=[N+]([O-])c1ccc(/C=C2/c3ccccc3-c3nc4ccccc4cc32)cc1
inactive: [1] 21.9% | [2] -2.55% | [3] -2.9% | [4] -2.6% | [5] 7.3% | [6] 20.8%

CCC(O)(c1ccccc1)C(O)c1ccccc1 (configuration not stated)
inactive: [1] -2.35% | [2] 8.9% | [3] -4.4% | [4] 3.8% | [5] 4.95% | [6] -15.8%

Cc1ccc(N(C)c2cc(=O)n(C)c(=O)[nH]2)cc1C
inactive: [1] 14.4% | [2] 16.2% | [3] 10.3% | [4] 28.3% | [5] 12.4% | [6] 14.4%

CCOC(=O)C(/C=N/C(=S)Nc1c(C)cccc1C)=C(/O)c1ccccc1
inactive: [1] -50.3% | [2] -21.6% | [3] -26.1% | [4] -18.6% | [5] -21.2% | [6] -33.4%

O=C(/C=C/c1cccc2ccccc12)c1ccccc1Cl
inactive: [1] 52.9% | [2] -9.25% | [3] 7.65% | [4] 16.9% | [5] -6.65% | [6] 35.2%

c1ccc(C[n+]2cccc3ccccc32)cc1
inactive: [1] 1.75% | [2] -29.6% | [3] -7.1% | [4] 6.25% | [5] -1.95% | [6] -12.2%

CC=C(c1ccc(OC)cc1)c1ccc(OC)cc1
inactive: [1] 0.9% | [2] -9.95% | [3] 5% | [4] -46.9% | [5] 2.55% | [6] -4.5%

CCOC(=O)c1c(C)n2c3c(cccc13)CCC2
inactive: [1] 23.4% | [2] 16.9% | [3] 3.05% | [4] 61.6% | [5] 8.6% | [6] 12.8%

Nc1ccc([N+](=O)[O-])c(C(=O)O)c1
inactive: [1] -10.2% | [2] -26.9% | [3] -15% | [4] 15.9% | [5] -15.1% | [6] -6.9%

COc1cc(-c2nnc3n2NC=C(C(=O)O)S3)cc(OC)c1OC
inactive: [1] 6.75% | [2] 2.45% | [3] -10.9% | [4] 5.45% | [5] 28.2% | [6] 21.8%

CC1=CC(=O)Nc2ccccc2S1
inactive: [1] 43.2% | [2] 29.2% | [3] 59.2% | [4] 17% | [5] 56% | [6] 23.6%

COc1ccc(N2CCN(CC(O)COc3ccc(C(=O)Cc4ccccc4)cc3)CC2)cc1 (configuration not stated)
active: [1] 96.4% | [2] 96.8% | [3] 99% | [4] 86.6% | [5] 91% | [6] 96.7%

CC(=O)C1=C(C)C2CC3(C)CC(C2(C)C1)C3(C)C (configuration not stated)
inactive: [1] 8.45% | [2] -17.1% | [3] -0.95% | [4] 10.6% | [5] -9.75% | [6] -6%

O=C(NNC(=O)c1ccc(Cl)cc1Cl)c1ccc2ccccc2c1
inactive: [1] 9.4% | [2] -42% | [3] -14.4% | [4] 6% | [5] -0.1% | [6] -0.55%

CC(/C=N\NC(=S)SCc1ccccc1)=N/N=C(N)N
inactive: [1] 52.4% | [2] 50.2% | [3] 57.2% | [4] -3.7% | [5] 52.9% | [6] 64.6%

COc1ccc(-c2ccccc2C(=O)O)cc1
inactive: [1] -2.65% | [2] -14.8% | [3] 5.8% | [4] -12.5% | [5] -7.2% | [6] 8.1%

Cc1ncc(CO)c(CN)c1O
inactive: [1] -0.55% | [2] -21.4% | [3] -38% | [4] -23.4% | [5] -28.4% | [6] -1.75%

O=C(Nc1ccccc1)n1cc(-c2ccccn2)c(N2CCOCC2)n1
inactive: [1] -4.6% | [2] -11.1% | [3] 6.15% | [4] -64.5% | [5] -12.9% | [6] -14.4%

Cc1ccc(C)c(NC(=O)NCc2ccc(Cl)cc2)c1
inactive: [1] -7.65% | [2] -41.2% | [3] -11.4% | [4] 13.2% | [5] -58.1% | [6] 10.2%

CC(=O)Nc1cc(=O)[nH]c2c1CCC2
inactive: [1] -4.05% | [2] 5.25% | [3] -1.8% | [4] -16.4% | [5] -3.6% | [6] -4.7%

NC(=O)C(=O)n1ncc(Cl)c(Cl)c1=O
inactive: [1] 2.65% | [2] -3% | [3] 1.05% | [4] 6.55% | [5] 8.25% | [6] -4.1%
